Assay results from PubChem BioAssay (EPA / NIEHS).
Activity calls are given as the source filed them. Rule for the calls: active = hit-call score of the fitted dose curve at least 0.9, where 1 is the maximum; inconclusive = response in the unintended direction; inactive = score below 0.9. Peptide text beside a SMILES is read from it.

What follows are molecules tested against Estrogen receptor (Homo sapiens) (UniProt P03372) (assay: OT_ER_ERaERa_1440: Odyssey Thera (OT) 24-hour HEK293T Protein-Complementation Assay for Estrogen Receptor-alpha/-alpha Homodimer (AID 2283349);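 note: hits raise fluorescence above DMSO for agonists and antagonists alike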).
Estrogen receptor (Homo sapiens), sequence (P03372 whole entry, looked up, the tested form may be a part): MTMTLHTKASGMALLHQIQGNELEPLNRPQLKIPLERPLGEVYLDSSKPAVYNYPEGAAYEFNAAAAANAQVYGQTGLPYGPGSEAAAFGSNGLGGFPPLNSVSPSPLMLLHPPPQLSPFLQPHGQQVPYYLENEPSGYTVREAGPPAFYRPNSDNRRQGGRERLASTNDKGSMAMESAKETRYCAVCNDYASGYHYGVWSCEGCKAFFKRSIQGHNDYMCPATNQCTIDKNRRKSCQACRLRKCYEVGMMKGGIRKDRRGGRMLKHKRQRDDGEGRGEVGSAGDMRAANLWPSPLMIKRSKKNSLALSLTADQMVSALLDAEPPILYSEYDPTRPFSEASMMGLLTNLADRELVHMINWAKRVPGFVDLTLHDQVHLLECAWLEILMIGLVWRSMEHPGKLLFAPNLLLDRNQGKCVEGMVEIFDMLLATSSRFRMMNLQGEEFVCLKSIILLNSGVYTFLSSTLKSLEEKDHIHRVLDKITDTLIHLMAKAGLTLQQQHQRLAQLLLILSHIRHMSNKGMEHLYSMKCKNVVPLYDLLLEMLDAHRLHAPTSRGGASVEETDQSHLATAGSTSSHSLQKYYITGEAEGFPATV
Protocol: OT_ER_ERaERa_1440 is a cell-based assay that uses HEK293T, a human kidney cell line, with measurements taken at 24 hours after chemical dosing in a 384-well plate.OT_ER_ERaERa_1440 is one of one assay component(s) measured or calculated from the OT_ER_ERaERa_1440 assay. It is designed to make measurements of protein fragment complementation, a form of binding reporter, as detected with fluorescence intensity signals by Protein-fragment Complementation technology.Data from the assay component OT_ER_ERaERa_1440 was analyzed into 1 assay endpoint. This assay endpoint, OT_ER_ERaERa_1440, was analyzed in the positive analysis fitting direction relative to DMSO as the negative control and baseline of activity. Using a type of binding reporter, measures of receptor for gain-of-signal activity can be used to understand the binding at the pathway-level as they relate to the gene ESR1. Furthermore, this assay endpoint can be referred to as a primary readout, because the performed assay has only produced 1 assay endpoint. To generalize the intended target to other relatable targets, this assay endpoint is annotated to the nuclear receptor intended target family, where the subfamily is steroidal.
Protein-fragment complementation assay, or PCA, is a method for the identification and quantification of protein-protein interactions. In the PCA, the proteins of interest ("bait" and "prey") are each covalently linked to fragments of a third protein (e.g. DHFR, which acts as a "reporter"). Interaction between the bait and the prey proteins brings the fragments of the reporter protein in close proximity to allow them to form a functional reporter protein whose activity can be measured. The OT ER alpha / ER alpha assay is a homodimer PCA of the ligand binding domain (amino acids 310-547) of human ER alpha stably expressed in HEK293T cells. […] Fluorescent signal in the basal state of the assay is very low and is primarily punctuate and cytoplasmic. Modulation of this assay is quantified as an increase in mean fluorescence intensity in the nucleus (for agonists) or in the nucleus and cytoplasm (antagonists) relative to vehicle controls, and can be quantified on a high content imaging device or a laser scanning cytometer. The latter instrument is favored for this assay because of the rapid mode of data acquisition, the ability to acquire data from the entire cell population in a well (as opposed to a fraction of the well on the high content devices) and the larger dynamic range typically achieved with this instrument. To assess sensitivity of the ER alpha/ER alpha LBD assay to ligand, cells were treated with the ER agonist 17 beta-estradiol (E2) in 10-point concentration- response format for 24 hours and monitored response on a laser scanning plate cytometer (Acumen eX3; TTP Lab Tech).

Structure (SMILES) | outcome | AC50
N#Cc1ccc(C2CCCc3cncn32)cc1 (stereo not given) | inactive | –
O=C(O)c1ccc2c(c1)C(=O)OC2=O | inactive | –
Fc1ccc(Br)cc1 | inactive | –
CC(=O)c1ccccc1O | inactive | –
CC1(C)[C@@H]2CC[C@@]1(C)C(=O)C2 | inactive | –
COC(=O)c1ccccc1C | inactive | –
CC(C)COC(=O)CC(C(=O)OCC(C)C)S(=O)(=O)O (stereo not given) | inactive | –
CCCCCCCCCCCCCC(=O)OC(C)C | inactive | –
COC(=O)[C@H](Cc1ccccc1)NC(=O)[C@@H](N)CC(=O)O (H-Asp-Phe-OMe) | inactive | –
C=C1C[C@H]2[C@@H]3C=C(C)C4=CC(=O)CC[C@]4(C)[C@H]3CC[C@]2(C)[C@@]1(OC(C)=O)C(C)=O | inactive | –
CC(=O)OCc1ccccc1 | inactive | –
COc1ccc(-c2coc3cc(O)cc(O)c3c2=O)cc1 | – | 13.7 µM (active)
C=C(C)C1CC=C(C)CC1 (stereo not given) | inactive | –
CCCCCCCCCC[N+](C)(CCCCCCCCCC)CCC[Si](OC)(OC)OC | inactive | –
CC(CCC(=O)O)(c1ccc(O)cc1)c1ccc(O)cc1 | – | 55.5 µM (active)
CO[Si](C)(C)OC | inactive | –
COc1cc(O)c(C(=O)c2ccccc2)cc1S(=O)(=O)O | inactive | –
CN(C)Cc1cc(CN(C)C)c(O)c(CN(C)C)c1 | inactive | –
CC(C)c1ccc(O)c(C(C)C)c1 | inactive | –
CCCCCCCCCCCCCCCCCCOS(=O)(=O)O | inactive | –

Structure (SMILES) | outcome | AC50
CC1=CCC2CC1C2(C)C (stereo not given) | inactive | –
Cc1ccc(C)c(OCCCC(C)(C)C(=O)O)c1 | inactive | –
O=C(Nc1ccccc1)c1cc(Cl)ccc1O | inactive | –
CCN1CN(CC)CN(CC)C1 | inactive | –
CN(C)c1ccc2nc3ccc(=[N+](C)C)cc-3sc2c1 | inactive | –
Nc1ccc(C(=O)O)cc1 | inactive | –
O=C(O)c1cc(O)c2ccccc2c1O | inactive | –
NC(=O)Nc1ccccc1 | inactive | –
O=C(OCCc1ccccc1)c1ccccc1 | inactive | –
CC12CCC(CC1)C(C)(C)O2 | inactive | –
CCCCCC(=O)OCC | inactive | –
CC(=O)OC(C)c1ccccc1 (stereo not given) | inactive | –
CCOC(=O)C1=NOC(c2ccccc2)(c2ccccc2)C1 | inactive | –
CC(C)c1cc(C(C)C)cc(C(C)C)c1 | inactive | –
CCOC(=O)c1ccc(C)cc1 | inactive | –
Oc1ccccc1Cc1ccccc1O | inactive | –
COc1ccc(C(=O)c2ccccc2)c(O)c1 | – | 66.7 µM (active)
CCC(C)(O)CCCC(C)C (stereo not given) | inactive | –
CCOC(=O)c1ccccc1C | inactive | –
CC(=O)OC1CCCCC1C(C)(C)C (stereo not given) | inactive | –
